# Bioassay records as filed in PubChem BioAssay.
# An excerpt weighted towards active compounds, which were near 12% of everything screened.
# Shiga toxin inh – blocks Shiga toxin action in Vero cells | Vero cells, Shiga toxin protein synthesis inhibition reporter | inhibition, % at 38.7 µM | 9.2% of 290,000 active; in the data active means inhibition mostly above about 28%, no sharp cut-off; inactive means mostly below about 43%; further: 0% is about no effect
# NS1 function inh – influenza NS1 inhibition | Potency, µM (series often up to 46.1 µM), inactives show at the top dose activity, positive = more growth | 0.4% of 270,000 active | AID 2326; further: potency means the concentration at half of the fitted maximal effect; actives are rising curves; nearly all actives have a fitted effect of over 50% in size
#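 Recovery from NS1-induced slow growth read by OD600 in budding yeast switched to galactose assay medium (pH 6.0, -URA) at 1:100 dilution. Compound 23 nl per well; the matching strain lacking NS1 serves as control.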
# SARS PLP yeast – blocks SARS-CoV papain-like protease in a yeast assay | S. cerevisiae expressing SARS-CoV PLpro, growth rescue | Potency, µM (doses to about 32.9 µM), inactives show top-dose activity, positive = growth rescue, actives largely listed as activators | 0.19% of 330,000 active | AID 485353; further: potency means the concentration at half of the fitted maximal effect; 0% is about no effect; nearly all actives have a fitted effect of over 55% in size
# Cycloheximide cs – counter-screen hit for Shiga toxin inhibitors, cycloheximide; cell reporter, cycloheximide protein synthesis inhibition counterscreen; max response, %; 12% of 300,000 active; AID 2314; in the data active means max response mostly above about 13%, no sharp cut-off; inactive means mostly below about 14%; further: read at 38.3 µM for the half of the compounds with a filed dose; 0% is about no effect
# * = called active by the depositor; ? = inconclusive; · = no result given. Unless noted, the call rests on the fitted dose curve.
SMILES,Shiga toxin inh,NS1 function inh,SARS PLP yeast,Cycloheximide cs
COc1cc(CO)c(Br)cc1OCC(=O)Nc1ccccc1C,29,·,-2%,32*
CC1(C)CC(=O)C2=C(C1)N(c1ccccc1)C(=O)C2(O)C(F)(F)F (configuration not stated),-8,3%,10%,-2
COc1ccccc1C(=O)Nc1ccnn1C1CCN(C(=O)c2ccoc2C)CC1,13,2%,1%,15*
CCOC(=O)N1CCC(NC(=O)c2ccc3c(c2)sc2nc(-c4ccc(OC)cc4)cn23)CC1,57*,7%,7%,20*
CCCCC(=O)N/N=C/c1ccc(Sc2cccc3cccnc23)o1,31,-5%,3%,39*
N#Cc1ccc(C23OCCN2CCn2nc4ccccc4c23)cc1 (configuration not stated),·,·,0%,·
Cc1ccc(CSCC(=O)Nc2ccc3c(c2)OCO3)cc1,57*,-73%,?,21
O=C(/C=C/c1ccco1)Nc1ccccn1,43*,-3%,-38%,36*
COc1cccc(-c2cc(C(=O)NC3CCCCC3)no2)c1,81*,2%,-1%,20
CC(CC(=O)O)(CC(=O)O)c1ccccc1,·,6%,·,·
CC1CCN(S(=O)(=O)c2ccc(-c3nnc(SCc4cccnc4)o3)cc2)CC1,-8,-3%,6%,-2
O=C(Nc1cc(Sc2ccccn2)cc([N+](=O)[O-])c1)c1ccc(Cl)cc1,57,4%,7%,21*
CCOC(=O)Cc1csc(NC(=O)CC(C)(C)C)n1,122*,5%,12%,32*
O=C(CSc1ccccc1)NC1CCCCCC1,118*,-2%,-1%,49*
COCCNC(=O)c1ccc(CS(=O)(=O)c2c(Cl)cccc2Cl)o1,-4,0%,-26%,0
CC(C)=NNc1nc(-c2ccccc2)c(C)s1,104*,·,-1%,36*
COc1ccc(C(=O)NCc2ccc(S(N)(=O)=O)cc2)cc1[N+](=O)[O-],-10,·,0%,2
Cc1cc(C)c2nc(N(CCN(C)C)C(=O)c3ccc(S(=O)(=O)N(C)CC4CCCO4)cc3)sc2c1 (configuration not stated),58,1%,0%,22*
CCN(CCn1cccn1)C(=O)c1cc(COc2ccc(F)c(F)c2)on1,50*,-19%,-4%,30*
Oc1ccc(N=Nc2n[nH]c(-c3ccc(Cl)cc3)n2)cc1,82*,-15%,-16%,23*
O=C1C=C(NNC(=O)c2ccccc2Br)CCC1,-2,-4%,14%,-3
COc1ccc(/C=C/c2ccc3ccccc3[n+]2C)cc1OC,71*,-2%,-4%,44*
Nc1nnc(-c2ccc(Cl)cc2Cl)s1,58*,-6%,-2%,23*
COc1ccc(OCC(=O)N/N=C(\C)c2ccc(-n3ccnc3)cc2)cc1,43,8%,-4%,15
COc1cc(NS(=O)(=O)c2ccc(NC(=O)COc3cccc(C)c3)cc2)nc(OC)n1,5,?,2%,-5
SMILES,Shiga toxin inh,NS1 function inh,SARS PLP yeast,Cycloheximide cs
COc1ccc(-c2cc(C(=O)NCC3CCCO3)c3ccccc3n2)c(OC)c1 (configuration not stated),2,23%,-3%,-3
Cc1cccc(CS(=O)(=O)c2ncc(Cl)c(C(=O)NCc3ccccc3)n2)c1,38*,-3%,1%,24*
COc1cc(/C=C2\SC(=O)N(CCNC(=O)c3cnc(C)cn3)C2=O)cc(OC)c1OC,-3,-1%,?,-4
O=C(CCC(=O)Nc1ccc(F)cc1)N/N=C/c1ccncc1,-21,·,3%,-3
O=S(=O)(c1ccc(Cl)cc1)N1CCN(C(=S)NCC2CCCO2)CC1 (configuration not stated),-5,1%,-1%,0
COc1ccc(CCNC(=O)c2cnccn2)cc1,3,5%,-4%,-5
O=C(NNS(=O)(=O)c1ccccc1)c1cc2cc3ccccc3nc2s1,54*,25%,5%,11
CCC(=O)N1c2ccc(S(=O)(=O)CCC(=O)Nc3ccc(OC)cc3OC)cc2CC1C (configuration not stated),6,-3%,-12%,1
Cc1noc(NS(=O)(=O)c2ccc(N/C=C/C(=O)c3ccncc3)cc2)c1C,59,0%,-2%,16
O=C1CCCc2nc(NCc3ccco3)ncc21,23,-14%,17%,-2
O=C(O)c1cc([N+](=O)[O-])ccc1N1CCC(Cc2ccccc2)CC1,-3,-27%,-41%,-5
COC(=O)CSc1nc(C)c(C(C)=O)cc1C#N,46,-7%,5%,24*
O=C(CN(Cc1ccccc1)S(=O)(=O)c1ccc2c(c1)OCCO2)Nc1ccc2c(c1)OCCO2,36*,22%,5%,28*
COc1c(Cl)cnn(-c2ccc(C)cc2)c1=O,66*,0%,3%,25*
COc1ccccc1N1CCN(S(=O)(=O)c2ccc(Cl)s2)CC1,27,-55%,-14%,16*
Cc1ccc2[nH]c3c(=O)n(N)c(C)nc3c2c1,38,·,-1%,17*
CCOc1cc(CNn2cnnc2)cc(Cl)c1OCC(=O)NC(C)(C)C,11,0%,6%,-1
COc1ccccc1C(C)NC(=O)CCNC(=O)c1ccc(Cl)cc1 (configuration not stated),·,·,-2%,·
Fc1ccc(CSc2ccc(-c3cccs3)nn2)cc1,38,-4%,20%,30*
COc1ccccc1NC(=O)C(=O)c1cn(CC(=O)N2CCCC2)c2ccccc12,37,14%,1%,22*
Cc1c(C(=O)N(C)C)sc2c1c(=O)n(-c1ccc(Cl)c(Cl)c1)c(=O)n2CC(=O)Nc1ccc(Br)cc1F,-9,·,·,2
Cc1[nH]c2ccccc2c1C(=O)CSC(=S)N1CCCCC1,85*,-1%,-7%,95*
CN1C(C(=O)Nc2ccc(F)cc2F)=CC(c2ccco2)=NS1(=O)=O,-7,-5%,-2%,0
COc1cc(/C=N/n2cnnc2)ccc1OCc1ccc(C)cc1,79,4%,2%,37
CC(C)CSc1nc2ccccc2[nH]1,94*,·,-2%,45*
SMILES,Shiga toxin inh,NS1 function inh,SARS PLP yeast,Cycloheximide cs
N/C(=N\c1nc2ccccc2o1)NC(=O)c1ccc(Cl)cc1,31,5%,-6%,2
COc1ccc(C(=O)CSc2nccn2C)c(OC)c1,57*,11%,3%,50*
O=C(NC(=S)Nc1cccnc1)c1cc2ccccc2o1,57*,8%,-12%,46*
COCCCNc1oc(/C=C/c2ccccc2)nc1C#N,74*,-7%,-6%,35*
CC(C)Sc1nnc(NC(=O)c2ccc3c(c2)OCO3)s1,56*,5%,-7%,24*
COc1ccc2c(c1OC)C(=O)N1c3ccccc3SC21 (configuration not stated),54*,-7%,3%,35*
CCCc1nnc(NC(=O)c2nc(S(=O)(=O)Cc3cccc(C)c3)ncc2Cl)s1,68*,21%,1%,52*
CC(C)Oc1ccc(CNC(=O)Cn2ccc3cc(S(=O)(=O)N4CCCC4)ccc32)cc1,25,10%,6%,-2
CCCCCCc1c(C)c2ccc(OCC(=O)N[C@@H](Cc3ccccc3)C(=O)O)cc2oc1=O,-6,3%,-10%,-3
CSc1ccc(/C=C/C(=O)c2c(O)cc(C)oc2=O)cc1,52*,?,-1%,37*
